Bioassay records deposited in PubChem by several laboratories.
AHR act: AHR activators, primary screen, cell-based, luminescence, luciferase reporter, human; AHR-responsive luciferase reporter cells; 320,000 tested, 2.5% active; Aryl hydrocarbon receptor (Homo sapiens), P35869; activation, % at 5 µM; in the data active = activation above about 47%
HIF activator: HIF pathway transcriptional activators, primary screen, cell-based, U2OS HRE-luciferase, luminescence; U2OS HRE-luciferase reporter; normalized: DMSO 0%, desferrioxamine 100%; activation, % at 7.5 µM (by protocol); 300,000 tested, 0.32% active; AID 1910, 2009;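 active = mean activation of at least 10% of the iron chelator positive control signal, with at least half of replicates also reaching 10%; inconclusive = mean and replicate majority disagree about reaching 10%; inactive = mean and most replicates under 10%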
sPLA2-III inh: human group III sPLA2 inhibitors, primary screen, biochemical, QFRET, BODIPY PC-A2 liposome substrate; AID 743126, 2013; 370,000 tested, 0.56% active; inhibition, % at 12.2 µM; QFRET BODIPY PC-A2 liposome hydrolysis, fluorescence; Group 3 secretory phospholipase A2 (Homo sapiens), Q9NZ20;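 active = inhibition above mean plus 3 SD of compounds lying within the high and low control bounds, cut at about 19% in these data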
Target sequence (Q9NZ20 whole entry, looked up): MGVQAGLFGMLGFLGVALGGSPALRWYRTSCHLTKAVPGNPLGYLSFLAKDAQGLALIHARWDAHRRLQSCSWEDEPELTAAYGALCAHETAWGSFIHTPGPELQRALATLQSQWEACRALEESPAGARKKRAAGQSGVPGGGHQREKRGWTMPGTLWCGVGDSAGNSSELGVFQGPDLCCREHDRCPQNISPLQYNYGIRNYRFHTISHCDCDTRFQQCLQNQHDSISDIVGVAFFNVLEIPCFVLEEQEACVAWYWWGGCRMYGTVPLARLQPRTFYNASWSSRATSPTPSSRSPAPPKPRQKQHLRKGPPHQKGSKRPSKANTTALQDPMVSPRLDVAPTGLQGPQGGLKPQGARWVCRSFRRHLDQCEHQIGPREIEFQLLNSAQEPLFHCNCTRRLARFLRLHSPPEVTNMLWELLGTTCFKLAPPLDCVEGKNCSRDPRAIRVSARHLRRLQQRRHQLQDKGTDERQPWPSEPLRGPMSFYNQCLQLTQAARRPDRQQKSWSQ
CR mimetic SO: reduction of superoxide in aged yeast, primary screen, HTS; superoxide response (% of plate mean), % at 10 µM; S. cerevisiae aged cells, superoxide DHE fluorescence; hits give low values; AID 2690, 2010; 330,000 tested, 0.18% active;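 active = superoxide response under a set limit, about three screen SD below normal, cut at about 65% in these data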;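 note: yeast aged for seven days with compound at 30 °C before DHE staining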
PLC-beta3 inh: human PLC-beta3 inhibitors, primary screen, biochemical, fluorescence | 1-phosphatidylinositol 4,5-bisphosphate phosphodiesterase beta-3 (Homo sapiens), Q01970 | Purified PLC-beta3, fluorogenic substrate | inhibition, % at 12.2 µM | 370,000 tested, 0.18% active | AID 720704, 2013; in the data active = inhibition above about 11%
PLCg1 inh: PLC-gamma1 enzyme inhibitors, primary screen, biochemical, fluorescence, purified enzyme; inhibition, % at 12.2 µM; AID 720700, 2013; fluorogenic substrate; 370,000 tested, 0.84% active
PLCg1 ctr: PLC-gamma1 enzyme inhibitors, counter-screen for PLC-beta3 inhibitor project, biochemical, fluorescence; purified PLC-gamma1, fluorogenic substrate; AID 743258, 2014; 3,300 tested, 3.1% active; inhibition, % at 12.3 µM; shares compounds with PLCg1 inh
PLCbeta3 conf: PLC-beta3 inhibitor confirmation, biochemical, fluorescence, purified enzyme; shares compounds with PLCg1 inh; fluorogenic substrate fluorescence; inhibition, % at 12.3 µM; 3,300 tested, 1% active; AID 743261, 2014; in the data active = inhibition above about 11%
Of the large screens only hits and unclear results are named; the others gave an inactive call (follow-up assays come after a bar, where shown); ! = not active in a repeat. Compounds with a hit are over-represented: about 3.9% of the library has one in this group of screens. Cut-off read from the data, not from the text of the source, unless noted: active = inhibition above about 9.5%; inactive = the rest.

Cc1cccc(C)c1-n1nnnc1C1c2ccccc2C(=O)N1CCCN1CCOCC1 (stereo not given)	none (no result: AHR act, HIF activator, CR mimetic SO)
OCC1(CCc2ccccc2)CCN(Cc2cccn2-c2cccnc2)CC1	none
CCOC(=O)Cc1nnc(NC(=O)CCc2ccccc2)s1	PLCg1 inh 11 | PLCg1 ctr inactive | PLCbeta3 conf inactive
N#Cc1cc([N+](=O)[O-])ccc1NC(=O)COC(=O)CN1C(=O)C2CCCCC2C1=O (stereo not given)	none (no result: HIF activator)
CN(NS(=O)(=O)c1ccccc1)C(=O)c1ccccc1	PLCg1 inh 12 (no result: AHR act, HIF activator, CR mimetic SO) | PLCg1 ctr inactive | PLCbeta3 conf inactive
O=C(NNC(=O)c1cccnc1)Nc1ccc(Cl)c(Cl)c1	none
Cc1cccc(CN2CCN(CC(=O)NCc3ccc(F)cc3)C2=O)c1	PLCg1 inh 11.1 | PLCg1 ctr inactive | PLCbeta3 conf inactive
COc1ccc(NC(=O)CSc2nnc(-c3ccccn3)n2N)cc1	none
CC(C)CC(COCc1cccc(C(F)(F)F)c1)N1CCN(C(=O)c2cccc(C(F)(F)F)c2)CCC1=O (stereo not given)	PLCg1 inh 9.6 (no result: CR mimetic SO) | PLCg1 ctr inactive | PLCbeta3 conf inactive
O=C(NC1CCCCN(Cc2cccc(Cl)c2)C1=O)c1cccc2nsnc12 (stereo not given)	none (no result: AHR act, HIF activator, CR mimetic SO)
CCCCn1c(N)c(N(CC(C)C)C(=O)c2cccs2)c(=O)[nH]c1=O	none
Cc1cnc(C)c(Nc2nc(C(N)Cc3ccc(F)cc3)cs2)n1 (stereo not given)	none (no result: AHR act, HIF activator, CR mimetic SO)
Cc1cc(OCC(=O)OCC(=O)NCc2ccc3c(c2)OCO3)ccc1Cl	PLCg1 inh 10.1 (no result: HIF activator) | PLCg1 ctr inactive | PLCbeta3 conf inactive
CN(CC(=O)NCc1ccccc1)Cc1cccc(F)c1	PLCg1 inh 11 (no result: AHR act) | PLCg1 ctr inactive | PLCbeta3 conf inactive
Cn1c(=O)n(C)c2cc(NC(=O)c3ccc(F)cc3)ccc21	none
CCCCN(CCCC)C(=S)N/N=C/c1c(C)[nH]n(-c2ccccc2)c1=O	PLCg1 inh 9.9 | PLCg1 ctr inactive | PLCbeta3 conf inactive
O=C(/C=C/c1ccccc1)OCc1cnc(Cl)s1	none
CCOC(=O)c1oc2ccccc2c1COC(=O)C(C)NC(=O)c1ccco1 (stereo not given)	PLCg1 inh 10 (no result: HIF activator) | PLCg1 ctr inactive | PLCbeta3 conf inactive
O=C(Nc1ccccc1N1CCCCC1)c1ccc(-c2cccc(Cl)c2)o1	PLCg1 inh 12.5 | PLCg1 ctr inactive | PLCbeta3 conf inactive
Cc1ccccc1NC(=O)Cc1nc(COC(=O)c2cc([N+](=O)[O-])ccc2NCCO)cs1	PLCg1 inh 10.1 | PLCg1 ctr inactive | PLCbeta3 conf inactive
O=C(NCCc1c[nH]c2ccccc12)C1CCC(=O)N(CCc2cccc(F)c2)C1 (stereo not given)	none
COc1ccc(/C=N/Nc2nnc(C)n2N)cc1OC(C)=O	PLCg1 inh 11.4 | PLCg1 ctr inactive | PLCbeta3 conf inactive
Cc1cc(NC(=O)CSc2nnc(-c3cccs3)n2N)no1	PLCg1 inh 9.9 | PLCg1 ctr inactive | PLCbeta3 conf inactive
Cn1c(=O)[nH]c(=O)c2c1nc(SCCN1CCOCC1)n2CCCc1ccccc1	PLC-beta3 inh 12 | PLCg1 ctr inactive | PLCbeta3 conf inactive
C/C=C/C(=O)Nc1cccc(C2=NOC3(C2)C[C@@H](C(N)=O)N(C(=O)c2cc([N+](=O)[O-])cc([N+](=O)[O-])c2C)C3)c1 (stereo not given in full)	PLCg1 inh 10.8 | PLCg1 ctr inactive | PLCbeta3 conf inactive
O=C(CSc1nnc(CCCN2C(=O)c3cccc4cccc(c34)C2=O)n1-c1ccccc1)NCCCN1CCOCC1	PLCg1 inh 11.2 | PLCg1 ctr inactive | PLCbeta3 conf inactive
C=C(C)C(=O)Nc1cccc(C2=NOC3(C2)C[C@@H](C(N)=O)N(C(=O)/C=C/CC)C3)c1 (stereo not given in full)	none
CC(C)(C)NCc1ccccc1OCc1cccs1	PLC-beta3 inh 10.8, PLCg1 inh 12.7 (no result: HIF activator) | PLCg1 ctr inactive | PLCbeta3 conf inactive
O=C(CNc1ccc2ccccc2c1)N/N=C/c1ccccn1	none
Cc1ccc(S(=O)(=O)N(CC(=O)N/N=C/c2cccc(C)c2)c2cccc3cccnc23)cc1	PLCg1 inh 11 (no result: HIF activator) | PLCg1 ctr inactive | PLCbeta3 conf inactive
CC(=O)NC12CC3CC(C1)CC(C(=O)N(C)Cc1cccc(Cl)c1Cl)(C3)C2	PLCg1 inh 13 (no result: AHR act) | PLCg1 ctr inactive | PLCbeta3 conf inactive
CCOC(=O)N[C@H](C(=O)N1CCC[C@H]1C(=O)NCCc1ccccc1Cl)C1CCCCC1	none (no result: AHR act, HIF activator, CR mimetic SO)
Cn1cc(CN2CCC(C(=O)NC(c3ccc(-c4ccccc4)cc3)c3cnccn3)CC2)c2ccccc21 (stereo not given)	PLCg1 inh 12 (no result: AHR act, HIF activator, CR mimetic SO) | PLCg1 ctr inactive | PLCbeta3 conf inactive
COc1ccc(CNCC(O)(c2ccccc2)c2ccccc2)cc1	PLCg1 inh 18.7 | PLCg1 ctr inactive | PLCbeta3 conf inactive
COc1cccc(CNC(=O)C2CCC(CNS(=O)(=O)c3cccc4cccnc34)CC2)c1OC (stereo not given)	none (no result: AHR act, HIF activator, CR mimetic SO)
COc1ccc(S(=O)(=O)Nc2ccc3c(c2)CC(=O)N([C@@H](C)CO)C[C@H](C)[C@@H](CN(C)S(=O)(=O)c2ccc(F)cc2)O3)cc1	PLCg1 inh 10.8 (no result: HIF activator) | PLCg1 ctr inactive | PLCbeta3 conf inactive
CN(C)CCN1C(=O)C(=O)/C(=C(/O)c2ccc(S(=O)(=O)N3CCOCC3)cc2)C1c1ccc(Br)cc1 (stereo not given)	PLCg1 inh 11 | PLCg1 ctr inactive | PLCbeta3 conf inactive
COc1ccc(CCNC(=O)c2ccc(OC)c(OC)c2)cc1OC	none
Cc1ccc(C#N)c(SCCN2CCCCC2)n1	none (no result: AHR act)
